Laboratory results taken from PubChem BioAssay (EPA / NIEHS).
Records with an inconclusive call do not appear. Calls of active or inactive are those of the source. Rule for the calls, unless noted: active = hit-call score of the fitted dose curve at least 0.9, where 1 is the maximum; inactive = score below 0.9.

What was measured:
[1] = molecular target: Paired box protein Pax-6 (Homo sapiens) (UniProt P26367); assay: ATG_Pax6_CIS: Attagene CIS-FACTORIAL HepG2 Assay for human Paired Box 6 (PAX6) (AID 2282956); conditions: HepG2 CIS-FACTORIAL PAX6 reporter transcription, RNA readout; actives raise or lower the signal
Chain of Paired box protein Pax-6 (Homo sapiens) (P26367 whole entry, looked up): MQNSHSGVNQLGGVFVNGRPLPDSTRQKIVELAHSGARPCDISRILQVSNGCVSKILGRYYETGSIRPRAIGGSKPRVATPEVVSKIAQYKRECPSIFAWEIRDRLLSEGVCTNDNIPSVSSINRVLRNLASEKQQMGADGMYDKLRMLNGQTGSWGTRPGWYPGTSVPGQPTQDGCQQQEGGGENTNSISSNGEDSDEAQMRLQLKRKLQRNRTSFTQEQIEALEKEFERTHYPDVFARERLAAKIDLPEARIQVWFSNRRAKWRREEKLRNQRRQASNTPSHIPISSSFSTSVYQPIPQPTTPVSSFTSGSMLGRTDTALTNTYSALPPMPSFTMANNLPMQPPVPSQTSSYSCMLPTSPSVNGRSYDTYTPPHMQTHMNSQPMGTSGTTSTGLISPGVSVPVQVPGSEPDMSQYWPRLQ
In short: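 Multiplexed cis-reporter HepG2 system; 24 h treatment; reporter mRNA read by RT-PCR/CE fluorescence; bidirectional fit vs DMSO.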

[2] = ATG_PXRE_CIS: Attagene CIS-FACTORIAL HepG2 Assay for human Pregnane X Receptor Element (PXRE) (AID 2282957); conditions: HepG2 Attagene CIS-FACTORIAL PXRE reporter, mRNA; actives raise or lower the signal
In short: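 Cis-element reporter mRNA in human hepatoma HepG2 cells is measured 24 h post-dosing by RT-PCR, primer-extension labeling and capillary electrophoresis; gain or loss of signal is fitted relative to DMSO.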

[3] = ATG_PPRE_CIS: Attagene CIS-FACTORIAL HepG2 Assay for human Peroxisome Proliferator-activated Response Element (PPRE) (AID 2282958); conditions: HepG2 PPRE cis-element reporter, Attagene transcription factor profiling; actives raise or lower the signal
In short: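 DMSO served as negative control and baseline for bidirectional curve fitting. Signal came from PPRE-regulated reporter mRNA in HepG2 cells, measured 24 h post-dosing by RT-PCR, 6-FAM primer extension and capillary electrophoresis.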

[4] = ATG_RORE_CIS: Attagene CIS-FACTORIAL HepG2 Assay for human RAR-related Orphan Receptor Element (RORE) (AID 2282959); conditions: HepG2 Attagene cis-factorial RORE reporter, mRNA; actives raise or lower the signal
In short: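 Transfect HepG2 with MRTUs; treat 24 h; extract RNA; RT with oligo(dT); PCR with reporter-specific primers; 6-FAM primer extension; HpaI digest 2 h at 37 C; capillary electrophoresis. Fit vs DMSO, bidirectional.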

[5] = ATG_Sox_CIS: Attagene CIS-FACTORIAL HepG2 Assay for human SRY-box transcription factor (SOX) (AID 2282960); conditions: HepG2 Attagene cis-factorial SOX reporter, mRNA; actives raise or lower the signal
In short: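 Fluorescence-labelled cDNA fragments from reporter transcripts, sized by CE, give the signal. Cells: HepG2, transiently transfected with cis-regulated reporter units. Exposure 24 h; DMSO negative control; bidirectional curve fitting.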

[6] = molecular target: Transcription factor Sp1 (Homo sapiens) (UniProt P08047); assay: ATG_Sp1_CIS: Attagene CIS-FACTORIAL HepG2 Assay for human Specificity Protein 1 (Sp1) (AID 2282961); conditions: HepG2 Sp1 cis-reporter transcription, actives raise or lower the signal
Chain of Transcription factor Sp1 (Homo sapiens) (P08047 whole entry, looked up): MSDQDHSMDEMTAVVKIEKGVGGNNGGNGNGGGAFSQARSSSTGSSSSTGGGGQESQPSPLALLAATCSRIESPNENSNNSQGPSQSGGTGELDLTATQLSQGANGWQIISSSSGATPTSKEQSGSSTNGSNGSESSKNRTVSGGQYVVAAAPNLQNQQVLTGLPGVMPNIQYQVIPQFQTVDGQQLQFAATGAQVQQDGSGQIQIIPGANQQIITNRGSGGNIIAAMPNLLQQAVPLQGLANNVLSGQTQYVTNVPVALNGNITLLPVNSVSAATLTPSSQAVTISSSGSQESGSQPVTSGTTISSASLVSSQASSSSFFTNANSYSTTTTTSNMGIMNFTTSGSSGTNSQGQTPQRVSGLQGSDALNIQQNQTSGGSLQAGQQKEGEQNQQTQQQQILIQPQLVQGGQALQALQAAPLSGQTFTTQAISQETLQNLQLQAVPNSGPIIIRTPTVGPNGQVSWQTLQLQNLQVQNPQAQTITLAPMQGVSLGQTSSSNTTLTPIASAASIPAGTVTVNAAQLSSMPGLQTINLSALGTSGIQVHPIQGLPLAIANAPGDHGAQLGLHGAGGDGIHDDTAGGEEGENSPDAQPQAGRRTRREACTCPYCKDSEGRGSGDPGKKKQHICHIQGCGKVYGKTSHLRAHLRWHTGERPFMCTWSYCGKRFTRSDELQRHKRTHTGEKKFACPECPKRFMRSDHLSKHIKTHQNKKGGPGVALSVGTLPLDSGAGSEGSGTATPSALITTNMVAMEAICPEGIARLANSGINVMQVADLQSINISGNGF
In short: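 Chemicals are dosed onto HepG2 cells transfected with multiple cis-promoter reporter constructs, and after 24 h reporter RNA is reverse-transcribed, PCR-amplified and resolved by capillary electrophoresis for fluorescence quantitation; activity is scored up or down against DMSO.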

[7] = ATG_SREBP_CIS: Attagene CIS-FACTORIAL HepG2 Assay for human Sterol Regulatory Element Binding (SREBP) (AID 2282962); conditions: HepG2 Attagene cis-factorial SREBP reporter, mRNA; actives raise or lower the signal
In short: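 mRNA induction of transfected cis-promoter reporters in HepG2 cells, 24 h post-dose. Detection: RT-PCR with 6-FAM-labelled products, HpaI digest, capillary electrophoresis. DMSO served as negative control and baseline.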

[8] = molecular target: Signal transducer and activator of transcription 3 (Homo sapiens) (UniProt P40763); assay: ATG_STAT3_CIS: Attagene CIS-FACTORIAL HepG2 Assay for human Signal Transducer and Activator of Transcription 3 (STAT3) (AID 2282963); conditions: HepG2, Attagene cis-factorial STAT3 reporter transcription; actives raise or lower the signal
Chain of Signal transducer and activator of transcription 3 (Homo sapiens) (P40763 whole entry, looked up): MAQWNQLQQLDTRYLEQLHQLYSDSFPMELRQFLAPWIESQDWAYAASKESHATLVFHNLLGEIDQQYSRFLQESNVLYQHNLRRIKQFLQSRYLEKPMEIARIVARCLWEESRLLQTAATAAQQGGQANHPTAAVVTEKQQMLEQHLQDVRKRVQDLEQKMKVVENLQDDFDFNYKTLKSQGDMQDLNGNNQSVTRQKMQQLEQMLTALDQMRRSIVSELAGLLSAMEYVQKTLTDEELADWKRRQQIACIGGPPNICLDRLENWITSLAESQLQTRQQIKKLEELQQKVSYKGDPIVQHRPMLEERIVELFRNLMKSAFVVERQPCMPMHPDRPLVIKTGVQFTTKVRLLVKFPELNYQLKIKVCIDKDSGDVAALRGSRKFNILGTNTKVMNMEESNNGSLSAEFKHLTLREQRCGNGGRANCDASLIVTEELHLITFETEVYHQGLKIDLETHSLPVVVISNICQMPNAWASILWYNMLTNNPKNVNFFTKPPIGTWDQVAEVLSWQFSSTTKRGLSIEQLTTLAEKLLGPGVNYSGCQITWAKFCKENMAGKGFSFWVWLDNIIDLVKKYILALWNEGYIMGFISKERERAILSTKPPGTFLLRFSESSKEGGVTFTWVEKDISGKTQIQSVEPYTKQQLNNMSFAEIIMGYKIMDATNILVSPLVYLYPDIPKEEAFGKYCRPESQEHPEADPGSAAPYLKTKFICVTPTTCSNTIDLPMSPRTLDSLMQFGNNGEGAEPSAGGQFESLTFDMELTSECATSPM
In short: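 Transcript-level reporter assay. HepG2 transient MRTU transfection, 24 h exposure, fluorescence detection after RT-PCR and CE; DMSO baseline.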

[9] = ATG_TA_CIS: Attagene CIS-FACTORIAL HepG2 Assay for human TA Basal Promoter (AID 2282964); conditions: HepG2 Attagene CIS-factorial TA basal promoter reporter; actives raise or lower the signal
In short: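 Steps: transfect HepG2 with MRTUs; dose 24 h; isolate RNA, DNase-treat, reverse-transcribe; PCR and FAM-label reporter cDNA; digest with HpaI 2h at 37 C; run capillary electrophoresis. Activity fitted both directions against DMSO.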

[10] = ATG_TCF_b_cat_CIS: Attagene CIS-FACTORIAL HepG2 Assay for human T-Cell-Factor with beta-catenin (TCF/b-cat) (AID 2282965); conditions: HepG2 TCF/beta-catenin cis-reporter transcription, actives raise or lower the signal
In short: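 In this cis-format system, transfected HepG2 cells report endogenous transcription factor activity. Readout after 24 h exposure is reporter transcript abundance from RT-PCR and capillary electrophoresis, analysed for gain or loss of signal versus DMSO.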

[11] = ATG_TAL_CIS: Attagene CIS-FACTORIAL HepG2 Assay for human TAL Basal Promoter (AID 2282966); conditions: HepG2 Attagene cis-factorial TAL promoter reporter; actives raise or lower the signal;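 note: background control endpoint measuring basal TAL promoter reporter mRNA not a specific factor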
In short: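 In this cell-based multiplex, HepG2 liver cells bearing cis-promoter reporter constructs are dosed for 24 hours. Total RNA is reverse-transcribed and amplified, labelled fragments are sized by capillary electrophoresis, and signal changes are fitted bidirectionally versus DMSO.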

[12] = ATG_TGFb_CIS: Attagene CIS-FACTORIAL HepG2 Assay for human Transforming Growth Factor (TGF) (AID 2282967); conditions: HepG2 Attagene CIS TGFb reporter, mRNA transcription; actives raise or lower the signal
In short: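 Cells were dosed for 24 hours, after which total RNA was reverse-transcribed and reporter sequences amplified, labeled and sized by capillary electrophoresis. Activity was fitted in both directions against DMSO.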

[13] = ATG_VDRE_CIS: Attagene CIS-FACTORIAL HepG2 Assay for human Vitamin D Receptor Element (VDRE) (AID 2282968); conditions: HepG2 VDRE cis-reporter transcription, actives raise or lower the signal
In short: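 RT-PCR/CE readout of reporter mRNA; HepG2, transient transfection, 24 h dosing; DMSO baseline; bidirectional analysis.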

[14] = molecular target: Nuclear receptor subfamily 1 group I member 3 (Homo sapiens) (UniProt Q14994); assay: ATG_CAR_TRANS: Attagene TRANS-FACTORIAL HepG2 Assay for human Constitutive Androstane Receptor (CAR) (AID 2282969; active = hit-call score of the fitted dose curve at least 0.9, where 1 is the maximum;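 note: activators raise reporter mRNA above DMSO so AC50 marks induction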); conditions: HepG2 Attagene TRANS-FACTORIAL CAR reporter
Chain of Nuclear receptor subfamily 1 group I member 3 (Homo sapiens) (Q14994 whole entry, looked up, the tested form may be a part): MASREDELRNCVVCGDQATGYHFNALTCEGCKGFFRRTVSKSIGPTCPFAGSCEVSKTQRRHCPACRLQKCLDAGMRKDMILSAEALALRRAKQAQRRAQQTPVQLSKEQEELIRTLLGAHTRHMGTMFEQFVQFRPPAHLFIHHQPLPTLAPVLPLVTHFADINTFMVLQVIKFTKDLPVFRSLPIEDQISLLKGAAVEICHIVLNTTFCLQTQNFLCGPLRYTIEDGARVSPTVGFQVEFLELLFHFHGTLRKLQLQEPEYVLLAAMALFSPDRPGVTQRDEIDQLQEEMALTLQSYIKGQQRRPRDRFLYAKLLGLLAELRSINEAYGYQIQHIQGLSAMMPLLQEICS
In short: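 HepG2 cells transiently transfected with multiplexed GAL4-UAS reporter units expressing chimeric NR-Gal4 proteins; compound exposure 24 h. Reporter mRNA measured by RT-PCR, 6-FAM labelling, HpaI digestion and capillary electrophoresis; gain-of-signal fitted against DMSO baseline.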

[15] = molecular target: Steroid hormone receptor ERR1 (Homo sapiens) (UniProt P11474); assay: ATG_ERRa_TRANS: Attagene TRANS-FACTORIAL HepG2 Assay for human Estrogen-Related Receptor alpha (ERRa) (AID 2282971; active = hit-call score of the fitted dose curve at least 0.9, where 1 is the maximum); conditions: HepG2 Attagene TRANS reporter, ERRa transactivation
Chain of Steroid hormone receptor ERR1 (Homo sapiens) (P11474 whole entry, looked up, the tested form may be a part): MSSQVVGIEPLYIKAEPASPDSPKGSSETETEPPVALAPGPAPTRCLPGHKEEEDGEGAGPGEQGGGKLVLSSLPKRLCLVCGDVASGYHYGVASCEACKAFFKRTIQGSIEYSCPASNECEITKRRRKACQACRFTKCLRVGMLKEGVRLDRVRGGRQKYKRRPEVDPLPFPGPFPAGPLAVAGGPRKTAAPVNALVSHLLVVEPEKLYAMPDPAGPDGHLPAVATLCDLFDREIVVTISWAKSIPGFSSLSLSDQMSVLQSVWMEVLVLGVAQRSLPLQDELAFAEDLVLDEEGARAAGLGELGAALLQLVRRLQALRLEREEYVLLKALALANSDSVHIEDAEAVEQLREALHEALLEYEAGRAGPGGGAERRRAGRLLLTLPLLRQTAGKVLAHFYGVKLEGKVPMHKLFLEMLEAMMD
In short: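 Transfected HepG2, 24 h dosing, ERRa-Gal4 chimera driving GAL4-UAS reporter. Readout: reporter mRNA via RT-PCR plus capillary electrophoresis (fluorescence). Positive direction vs DMSO control.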

[16] = molecular target: X-box-binding protein 1 (Homo sapiens) (UniProt P17861); assay: ATG_Xbp1_CIS: Attagene CIS-FACTORIAL HepG2 Assay for human X-box Binding Protein 1 (XBP1) (AID 2282972); conditions: HepG2 XBP1 cis-element reporter, Attagene multiplex; actives raise or lower the signal
Chain of X-box-binding protein 1 (Homo sapiens) (P17861 whole entry, looked up, the tested form may be a part): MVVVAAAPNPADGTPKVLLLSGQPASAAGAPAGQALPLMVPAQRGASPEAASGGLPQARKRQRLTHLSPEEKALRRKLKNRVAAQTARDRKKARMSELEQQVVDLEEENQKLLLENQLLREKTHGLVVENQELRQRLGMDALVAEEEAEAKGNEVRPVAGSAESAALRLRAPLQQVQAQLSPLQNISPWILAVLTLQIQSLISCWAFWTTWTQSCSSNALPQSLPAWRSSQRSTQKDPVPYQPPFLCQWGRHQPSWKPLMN
In short: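 Fluorescence-labelled cDNA fragments from reporter transcripts, separated by capillary electrophoresis, give the signal. Source: HepG2 cells transfected with promoter-driven reporter units, harvested 24 h post-dose. DMSO served as reference for bidirectional curve fitting.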

[17] = ATG_M_19_TRANS: Attagene TRANS-FACTORIAL HepG2 Assay for M19 Transcription Factor (Internal Marker) (AID 2282974; active = hit-call score of the fitted dose curve at least 0.9, where 1 is the maximum); conditions: HepG2 Attagene TRANS-FACTORIAL M19 internal marker reporter
In short: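 Multiplexed TRANS format: HepG2 liver cells bearing transient GAL4-UAS reporter units, chemical treatment 24 h, reporter transcripts quantified by RT-PCR plus capillary electrophoresis. DMSO defines baseline.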

SMILES	outcome [1]	AC50 [2]	outcome [3]	outcome [4]	outcome [5]	outcome [6]	outcome [7]	outcome [8]	outcome [9]	outcome [10]	outcome [11]	outcome [12]	outcome [13]	outcome [14]	outcome [15]	outcome [16]	outcome [2]	AC50 [6]	AC50 [7]	outcome [17]
C#CC(C)N(C)C(=O)Nc1ccc(Cl)cc1 (stereo unspecified)	inactive	8.86 µM (active)	inactive	inactive	inactive	inactive	inactive	inactive	inactive	inactive	inactive	inactive	inactive	inactive	inactive	inactive	–	–	–	–
CCCC(=O)OCCc1ccccc1	inactive	–	inactive	inactive	inactive	inactive	inactive	inactive	inactive	inactive	inactive	inactive	inactive	–	–	inactive	inactive	–	–	–
CCN(CC)C(=O)N(CC)CC	inactive	52 µM (active)	inactive	inactive	inactive	inactive	inactive	inactive	inactive	inactive	inactive	inactive	inactive	inactive	–	inactive	–	–	–	–
Clc1cc(Cl)c(-c2c(Cl)c(Cl)cc(Cl)c2Cl)cc1Cl	inactive	3.45 µM (active)	inactive	inactive	inactive	–	–	inactive	inactive	inactive	inactive	inactive	inactive	–	inactive	inactive	–	50 µM (active)	50 µM (active)	inactive
